From PubChem BioAssay (Tox21)
Inconclusive results are not listed. Entries that show only a call come without a potency. Values without a mark were called inactive. Activity calls are given as the source filed them. Unless noted, the call rests on the fitted dose curve; in most records, active means well fitted curve in the direction sought with a large enough effect in the repeat runs; inconclusive means weak or mixed curves; inactive means no such curve, though single readings can be large; an effect the other way counts as inactive or inconclusive.

Columns and labels:
[1] = qHTS assay to identify small molecule agonists of the vitamin D receptor (VDR) signaling pathway - cell viability counter screen (AID 743224); further: series mostly up to about 63 µM; nearly all actives have a fitted effect of over 50% in size
Summary of the method: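 Counter screen for cytotoxicity: VDR-bla cells at 2,000 cells/well, 16 h compound exposure, then CellTiter-Glo luminescence after the beta-lactamase measurement.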

[2] = qHTS assay to identify small molecule antagonists of the vitamin D receptor (VDR) signaling pathway - cell viability counter screen (AID 743225); further: nearly all actives have a fitted effect of over 50% in size
Summary of the method: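 Parallel cytotoxicity test: VDR-UAS-bla HEK 293T, 3 nM (final) 1-alpha,25-dihydroxyvitamin D3 with test compound, 16 h, 37C. Endpoint is CellTiter-Glo luminescence in the same wells.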

[3] = qHTS assay to identify small molecule agonists of the endoplasmic reticulum stress response signaling pathway (AID 1159516; active means well fitted activation curve with a large enough effect in the signal ratio in the repeat runs, not every such curve was filed as active; the % refers to the signal ratio)
Summary of the method: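 For this screen, HeLa cells stably carrying beta-lactamase under the ER stress response element received test compounds, positive controls or DMSO for 5 hr at 37 C; B/G FRET substrate was then added and dual-wavelength emission recorded.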

[4] = qHTS assay to identify small molecule agonists of the endoplasmic reticulum stress response signaling pathway - cell viability counter screen (AID 1159517; calls by dose curve; further: series mostly up to about 61 µM; nearly all actives have a fitted effect of over 50% in size)
Summary of the method: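 In parallel with the ESRE reporter read, cytotoxicity was scored by CellTiter-Glo luminescence (30 min, room temperature) on HeLa ESRE-bla cells dosed for 5 hr.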

[5] = biological target: Nuclear receptor ROR-gamma (Homo sapiens) (UniProt P51449); test: qHTS assay to identify small molecule antagonists of the retinoid-related orphan receptor gamma (ROR-gamma) signaling pathway (AID 1159521;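 further: CHO cells with doxycycline inducible ROR-gamma driving an RORE luciferase reporter; top concentration of the series differs between compounds; nearly all actives have a fitted effect of over 50% in size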)
Summary of the method: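 Decreased RORE-driven luciferase luminescence indicates antagonism. Tet-on RORγ CHO cells received compound, then 1 uM final doxycycline 2 h later; signal read after 16 h incubation.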

[6] = qHTS assay to identify small molecule agonists of the AP-1 signaling pathway - cell viability counter screen (AID 1159525; calls by dose curve; further: nearly all actives have a fitted effect of over 55% in size)
Summary of the method: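 Same-well cytotoxicity counter screen of the Tox21 10K library in ME-180 cells. The readout is ATP-dependent luminescence after 5 h compound treatment. Data are normalised to DMSO and tetra n-octyl ammonium bromide controls.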

[7] = qHTS assay to identify small molecule agonists of the AP-1 signaling pathway (AID 1159526; calls by dose curve)
[8] = biological target: Retinoic acid receptor RXR-alpha (Homo sapiens) (UniProt P19793); test: qHTS assay to identify small molecule agonists of the RXR signaling pathway (AID 1159527; calls by dose curve; further: nearly all actives have a fitted effect of over 35% in size)
Retinoic acid receptor RXR-alpha (Homo sapiens), sequence (P19793 whole entry, looked up): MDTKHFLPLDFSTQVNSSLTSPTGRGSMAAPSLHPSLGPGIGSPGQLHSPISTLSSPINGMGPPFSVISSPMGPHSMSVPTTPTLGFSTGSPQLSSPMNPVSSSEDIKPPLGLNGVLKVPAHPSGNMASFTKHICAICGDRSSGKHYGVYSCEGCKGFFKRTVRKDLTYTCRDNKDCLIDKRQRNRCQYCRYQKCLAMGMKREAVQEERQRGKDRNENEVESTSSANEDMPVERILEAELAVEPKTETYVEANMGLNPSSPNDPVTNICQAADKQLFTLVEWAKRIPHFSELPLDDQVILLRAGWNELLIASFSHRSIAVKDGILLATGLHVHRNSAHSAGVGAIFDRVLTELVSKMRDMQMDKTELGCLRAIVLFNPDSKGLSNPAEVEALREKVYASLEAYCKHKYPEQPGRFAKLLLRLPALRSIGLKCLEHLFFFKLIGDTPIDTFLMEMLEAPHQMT
Summary of the method: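 16 hr incubation of compound-treated RXR-alpha-UAS-bla HEK 293T cells (2% charcoal-stripped FBS, 37 C) preceded a 2 hr room-temperature LiveBLAzer FRET substrate step and blue/green fluorescence measurement.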

[9] = qHTS assay to identify small molecule agonists of the RXR signaling pathway - cell viability counter screen (AID 1159529)
Summary of the method: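 In this parallel viability measure, GeneBLAzer RXR-alpha HEK 293T cells (2% charcoal-stripped FBS) were given a 5 hr preincubation, treated with compounds 16 hr at 37 C, and read by CellTiter-Glo luminescence.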

[10] = qHTS assay to identify small molecule antagonists of the retinoid acid receptor (RAR) signaling pathway - cell viability counter screen (AID 1159551); further: nearly all actives have a fitted effect of over 35% in size
Summary of the method: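 Measured by luminescent ATP detection, viability reflects C3RL4 cells treated 6 h at 37 C with test chemicals in the presence of 1 uM (final) retinol.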

[11] = qHTS assay to identify small molecule antagonists of the retinoic acid receptor (RAR) signaling pathway (AID 1159552; further: nearly all actives have a fitted effect of over 50% in size; further: potency means the concentration at half of the fitted maximal effect)
Summary of the method: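 C3RL4 RARE-luc cells, overnight plating; retinol 1 uM final added right after compound; 6 hr 37 C; luciferase read at 30 min RT.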

[12] = qHTS assay to identify small molecule antagonists of the retinoid-related orphan receptor gamma (ROR-gamma) signaling pathway - cell viability counter screen (AID 1159520); further: nearly all actives have a fitted effect of over 50% in size
Summary of the method: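 Tet-on ROR gamma CHO cells were given compounds for 2 hr, then doxycycline hyclate at 1 uM final, and incubated 16 hr at 37 C. Viability was measured as ATP content by CellTiter-Glo luminescence.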

[13] = qHTS assay to identify small molecule agonists of the retinoic acid receptor (RAR) signaling pathway (AID 1159553)
Summary of the method: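 6 hr compound exposure (DMSO vehicle) of overnight-plated C3RL4 RARE-luc cells at 37 C; luminescence quantified after 30 min RT with luciferase reagent.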

| Structure (SMILES) | outcome [1] | outcome [2] | outcome [3] | outcome [4] | Potency [5] | outcome [6] | outcome [7] | Potency [8] | Potency [9] | outcome [10] | Potency [11] | outcome [12] | Potency [13] | activity, negative = cytotoxicity [12] | activity change, negative = inhibition [5] | viability change, negative = cytotoxic [6] | activation [7] | activation [8] | activity change, negative = cytotoxicity [9] | activity change, negative = cytotoxicity [10] |
| --- | --- | --- | --- | --- | --- | --- | --- | --- | --- | --- | --- | --- | --- | --- | --- | --- | --- | --- | --- | --- |
| CCCCCCCCN1CCCC1=O | inactive | inactive | inactive | inactive | inactive | inactive | inactive | inactive | inactive | inactive | inactive |  |  |  |  |  |  |  |  |  |
| CNC(=O)Nc1ccc(Cl)c(Cl)c1 | inactive | inactive | inactive | inactive | inactive | inactive | inactive | inactive | inactive | inactive | inactive | inactive |  |  |  |  |  |  |  |  |
| CN(C)CCN(C)CCN(C)C | inactive |  | inactive | inactive |  | inactive | inactive | inactive | inactive | inactive |  | inactive |  |  |  |  |  |  |  |  |
| CC1CCC(CO)CC1 (stereo unspecified) | inactive | inactive | inactive | inactive | inactive | inactive | inactive |  | inactive | inactive | inactive | inactive |  |  |  |  |  |  |  |  |
| CCOC(=O)COc1cc(-n2ncc(C(F)(F)F)c(C)c2=O)c(F)cc1Cl | inactive | inactive | inactive | inactive | inactive | inactive | inactive | inactive | inactive | inactive | inactive | inactive |  |  |  |  |  |  |  |  |
| CC/C=C\CCOC(C)OCC (stereo unspecified) |  | inactive | inactive | inactive |  | inactive | inactive | inactive | inactive | inactive |  | inactive |  |  |  |  |  |  |  |  |
| CC(=O)c1ccccc1[N+](=O)[O-] | inactive | inactive | inactive | inactive |  | inactive | inactive |  | inactive | inactive |  | inactive | inactive |  |  |  |  |  |  |  |
| CCOC(=O)c1ccccc1 | inactive | inactive | inactive | inactive | inactive | inactive | inactive |  | inactive | inactive |  | inactive |  |  |  |  |  |  |  |  |
| OCCCCCO | inactive | inactive |  | inactive | inactive | inactive | inactive | inactive | inactive | inactive |  | inactive |  |  |  |  |  |  |  |  |
| COCCOCC(OC)OC |  | inactive |  | inactive | inactive | inactive | inactive | inactive | inactive | inactive |  |  |  |  |  |  |  |  |  |  |
| C=CN1CCCCCC1=O |  | inactive | inactive | inactive | inactive | inactive | inactive | inactive | inactive | inactive |  | inactive |  |  |  |  |  |  |  |  |
| CN1[C@@H]2CC[C@H]1CC(OC(=O)C(O)c1ccccc1)C2 (stereo partly specified) |  | inactive | inactive | inactive | inactive | inactive | inactive | inactive | inactive | inactive |  | inactive |  |  |  |  |  |  |  |  |
| CC(=O)Nc1ccc(OCC(O)CNC(C)C)cc1 (stereo unspecified) | inactive | inactive | inactive | inactive |  | inactive | inactive | inactive | inactive | inactive | inactive | inactive |  |  |  |  |  |  |  |  |
| CCCCOC(=O)CCC(C)=O |  | inactive | inactive | inactive | inactive | inactive | inactive | inactive | inactive | inactive | inactive | inactive |  |  |  |  |  |  |  |  |
| O=S(=O)(O)c1cccc2c(S(=O)(=O)O)cccc12 | inactive | inactive | inactive | inactive | inactive | inactive | inactive | inactive | inactive | inactive |  | inactive | inactive |  |  |  |  |  |  |  |
| CC(=O)NC(=O)c1ccccc1O |  | inactive | inactive | inactive | inactive | inactive | inactive |  | inactive | inactive |  | inactive |  |  |  |  |  |  |  |  |
| Cc1ncc(COP(=O)(O)O)c(C=O)c1O | inactive | inactive | inactive | inactive |  | inactive | inactive | inactive | inactive | inactive |  | inactive | inactive |  |  |  |  |  |  |  |
| Cc1ccc(C(=O)c2ccc(CC(=O)O)n2C)cc1 |  | inactive | inactive | inactive | inactive | inactive | inactive | inactive | inactive | inactive |  | inactive | inactive |  |  |  |  |  |  |  |
| CC(C)C1CCC(O)CC1 (stereo unspecified) | inactive | inactive | inactive | inactive |  | inactive | inactive | inactive | inactive | inactive |  | inactive |  |  |  |  |  |  |  |  |
| CCO[Si](OCC)(OCC)c1ccccc1 | inactive | inactive |  | inactive | inactive | inactive | inactive | inactive | inactive | inactive |  |  |  |  |  |  |  |  |  |  |
| C[C@@H]1CCC[C@H](C)N1 | inactive |  | inactive | inactive | inactive | inactive | inactive | inactive | inactive | inactive |  |  |  |  |  |  |  |  |  |  |
| CC(C)C(=O)OC(=O)C(C)C | inactive | inactive | inactive | inactive | inactive | inactive | inactive |  | inactive | inactive |  | inactive |  |  |  |  |  |  |  |  |
| C=CCCC(=O)O | inactive | inactive | inactive | inactive | inactive | inactive | inactive | inactive | inactive | inactive |  | inactive |  |  |  |  |  |  |  |  |
| COC(=O)C1=C(C)NC(C)=C(C(=O)OC(C)C)C1c1cccc2nonc12 (stereo unspecified) | inactive | inactive | inactive | inactive | inactive | inactive | inactive | inactive | inactive | inactive | 21.1 µM (active) | inactive | inactive |  |  |  |  |  |  |  |
| Cc1nc2ccc(CN(C)c3ccc(C(=O)N[C@@H](CCC(=O)O)C(=O)O)s3)cc2c(=O)[nH]1 | inactive | inactive | inactive | inactive | inactive | inactive | inactive | inactive | inactive | inactive |  |  |  |  |  |  |  |  |  |  |
| CCOC(=O)OC(C)OC1=C(C(=O)Nc2ccccn2)N(C)S(=O)(=O)c2ccccc21 (stereo unspecified) | inactive | inactive | inactive | inactive | inactive | inactive | inactive | inactive | inactive | inactive |  | inactive |  |  |  |  |  |  |  |  |
| C=COCC1CCC(COC=C)CC1 (stereo unspecified) | inactive | inactive | inactive | inactive |  | inactive | inactive | inactive | inactive | inactive |  | inactive |  |  |  |  |  |  |  |  |
| COCCOC[C@H](CC1(C(=O)NC2CCC(C(=O)O)CC2)CCCC1)C(=O)Oc1ccc2c(c1)CCC2 (stereo partly specified) | inactive | inactive | inactive | inactive | inactive | inactive | inactive | inactive | inactive | inactive | inactive | inactive | inactive |  |  |  |  |  |  |  |
| CCN(CC#N)c1cccc(C)c1 | inactive | inactive | inactive | inactive | inactive | inactive | inactive | inactive | inactive | inactive | inactive | inactive |  |  |  |  |  |  |  |  |
| CC(C)C[C@@H](N)C(=O)O | inactive | inactive | inactive | inactive |  |  |  |  |  |  |  |  |  | 3.47% [at 19 µM] | 6.26% [at 19 µM] | -0.425% [at 15.8 µM] | -5.77% [at 15.8 µM] | 4.08% [at 15.8 µM] | 4.29% [at 15.8 µM] | 3.59% [at 19 µM] |
